TGFb inhibitor: qHTS for Inhibitors of TGF-b; HepG2 CAGA-GFP TGF-b/SMAD3 reporter, GFP fluorescence, 18 h; TGF-beta stimulated, 500 pg/mL final; Potency, µM (series often up to 46.1 µM), inactives show at the top dose activity, negative = inhibition, actives largely listed as inhibitors; actives 1.2% (n = 410,000); also: % is scaled to controls: 0 for no effect and ±100 for the full control effect; nearly all actives have a fitted effect of over 65% in size
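TGF-beta reporter screen: HEPG2 CAGA-GFP, 1% FBS, 500 pg/mL TGF-beta final, 18 h; per-cell GFP summed per well; curves fitted and categorized by class.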
HepG2 tox: qHTS for Inhibitors of TGF-b: Cytotox Counterscreen | HepG2 CAGA-GFP viability, ATP luminescence, 18 h | Potency, µM (top dose mostly 46.1 µM), inactives show top-dose activity change, negative = cytotoxicity, usual class: cytotoxic | actives 0.76% (n = 410,000) | AID 588856, 2011
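HepG2 CAGA-GFP cells (1000/well, DMEM with 1% FBS) received compound, then TGF-beta at 500 pg/mL final, and were incubated 18 hours at 37 degrees C. Viability was read by CellTiter-Glo luminescence. Media-only wells were set as complete cell-killing and DMSO as no toxicity.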
HT1080NT lethal: qHTS for induction of synthetic lethality in tumor cells producing 2HG: qHTS for the HT-1080-NT fibrosarcoma cell line; HT-1080-NT fibrosarcoma viability, CellTiter-Glo ATP luminescence, 48 h; Potency, µM (doses to about 46.1 µM), without a hit: at the top dose activity, negative = less viability, hits mostly cytotoxic; actives 1.6% (n = 360,000);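 also: NT is the 2HG producing partner of a matched IDH1 knockdown line; 0% = DMSO-treated cells and -100% = media-only wells without cells; nearly all actives have a fitted effect of over 55% in size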
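Toxicity toward the 2HG-producing NT line was scored as %Activity, normalised to DMSO and no-cell wells, from CellTiter-Glo luminescence after 48 hours' treatment.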
ATXN viability: Viability Counterscreen for Primary qHTS for Inhibitors of ATXN expression. actives 0.49% (n = 400,000). AID 651635, 2014. Potency, µM (titrated, usually from 56.7 µM), hits mostly cytotoxic. S2 cells (HEK-293 line with an ATXN2-luciferase reporter) viability, CellTiter-Fluor protease fluorescence, 24 h; also: nearly all actives have a fitted effect of over 40% in size
HT1080 IDH1KD tx: qHTS for induction of synthetic lethality in tumor cells producing 2HG: qHTS for the HT-1080-IDH1KD cell line; actives 2% (n = 360,000); HT-1080 IDH1 knockdown viability, ATP luminescence, 48 h; Potency, µM (titrated, usually from 46.1 µM), for inactives: at the highest dose activity, negative = toxicity, hits mostly cytotoxic; AID 686971, 2013;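 also: 0% = DMSO wells and -100% = cell-free medium wells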
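Knockdown cells (IDH1KD HT-1080) received compounds 2 h after plating at 750 cells/well and were kept 48 h at 37 °C in 5% FBS RPMI. A CellTiter-Glo luminescence read gave % activity for curve fitting.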
ATXN2 expr inh: Primary qHTS for Inhibitors of ATXN expression; HEK-293 ATXN2-luciferase reporter, luminescence, 24 h; Potency, µM (titrated, usually from 57 µM), without a hit: top-dose activity change, negative = inhibition, hits mostly inhibitors; actives 0.72% (n = 360,000); also: % is scaled to controls: 0 for no effect and ±100 for the full control effect; nearly all actives have a fitted effect of over 55% in size
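qHTS (up to 57 uM final) was run with 24 h compound exposure of reporter cells at 37 °C. Each well was multiplexed: SteadyGlo luminescence measured ATXN2-luciferase expression after a fluorogenic Gly-Phe-AFC viability readout (25 uM final).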
The depositor's hits bear a star; i = inactive; ? = inconclusive; . = no result given; ! = not confirmed by another sample. Shown are actives, neighbours in structure and some others; about 3.9% of the full set was active somewhere. Calls follow the shape of the dose curve; as a rule, active = well fitted curve in the direction sought with a large enough effect; inconclusive = small, poorly fitted or top-dose-only effect, or another doubt; inactive = no such curve, though single readings can be large; an effect the other way counts as inactive or inconclusive. Potency is read from the fitted curve at half-maximal effect.

SMILES	TGFb inhibitor	HepG2 tox	HT1080NT lethal	ATXN viability	HT1080 IDH1KD tx	ATXN2 expr inh
Cc1cccc(OCC(=O)N(Cc2ccc(C(C)(C)C)cc2)Cc2ccco2)c1	-21.8%	-45.2%	.	.	.	.
Cc1csc(NC(=O)CSc2nnc3c4ccccc4nc(C(C)(C)C)n23)n1	?	-52.4%	5.01µM*	?	6.31µM*	?
CCN(CC)C(=O)CSC1=N/C(=C/c2ccco2)C(=O)N1c1ccc(OC)c(Cl)c1	?	-17.2%	-10.6%	5.01µM*	0.3%	?
CCOC(=O)c1ccc2c(c1)sc1nc(-c3ccc(OCC)cc3)cn12	-1.2%	8.7%	.	.	.	.
CCOc1ccccc1NC(=O)c1c(NCc2cccs2)sc2c1CCCCC2	17.8µM*	-48.1%	.	?	.	?
O=C(NCC1CC1(Cl)Cl)Nc1ccc(Cl)c(Cl)c1 (stereo not given)	?	-38.0%	18.4µM*	i	29.1µM*	?
CCc1ccccc1NC(=O)CN1C(=O)CCSc2ccc(S(=O)(=O)N3CCCC3)cc21	0.9%	-27.2%	.	.	.	.
C/C(=N\Nc1nc2c(s1)CCCC2)c1ccc(Cl)cc1	?	-21.3%	23.1µM*	i	23.1µM*	4.8%
COc1ccc(CC(=O)N(Cc2ccccc2)c2cccc(C)c2)cc1OC	5.3%	-5.3%	2.8%	i	-7.8%	-7.7%
CN1CC[C@H](c2c(O)cc(O)c3c(=O)cc(-c4ccccc4Cl)oc23)[C@@H](O)C1	0.224µM*	-2.8%	.	.	.	.
Cc1onc(-c2ccc3c(c2)OCO3)c1-c1ccc2[nH]ccc2c1	12.6µM*	-13.4%	-21.1%	?	?	-22.7%
COc1cccc(/C=C2\SC(=S)N(CCC(=O)NC3C=CS(=O)(=O)C3)C2=O)c1 (stereo not given)	?	-38.3%	16.4µM*	i	?	6.9%
CCNc1oc(-c2cccc3ccccc23)nc1C#N	-20.4%	-3.9%	?	?	?	22.5%
Cc1ccc(CN(C(=O)COc2ccccc2[N+](=O)[O-])c2ccccn2)o1	-21.8%	-9.1%	.	i	.	38.0%
CCCCCCC#Cc1cncc(C(=O)NNC(=O)Nc2cc(Cl)cc(Cl)c2)c1	-12.7%	-47.9%	?	i	20.6µM*	-27.2%
CS(=O)c1nc(-c2ccc(Br)cc2)cc(-c2ccccc2)c1C#N (stereo not given)	-7.8%	-6.7%	5.62µM*	20µM*	3.55µM*	12.6µM*
CCOc1ccc(-c2csc(/C(C#N)=C\c3ccc(O)c([N+](=O)[O-])c3)n2)cc1	5.01µM*	-6.7%	14.6µM*	.	?	?
COc1ccc(CNC(=O)C2CCN(Cc3nc(-c4ccc(OC)c(OC)c4)oc3C)CC2)cc1	?	-24.1%	.	i	.	12.2%
CN(Cc1ccccc1)C(=O)c1ccc(Nc2nc(CN)cs2)nc1	8.3%	-2.1%	-8.3%	?	1.9%	-12.0%
Clc1cccc(-c2nc3ccc(Br)cn3c2Cc2ccsc2)c1	?	-14.5%	-11.4%	?	-12.3%	58.2%
CCN1CCN(Cc2ccc(NC(=O)c3cc(NC(=O)c4cnnc5ccccc45)cc(OC)c3)cc2C(F)(F)F)CC1	?	17.8µM*!	?	?	?	?
C#CCOCCOCCOCCNc1nc(N2CCN(C(=O)CCCCCCCCCCNC(=O)[C@@H](CCSC)n3cc(CCO)nn3)CC2)nc(N2CCN(C(=O)CCCCCCCCCCNC(=O)[C@@H]([C@H](C)O)n3cc(C)nn3)CC2)n1	-12.7%	-15.8%	-6.1%	i	-12.6%	-11.7%
COc1ccc2c(c1)c1c(c(=O)n(-c3cc(Cl)ccc3C)c(=O)n1Cc1ccc(F)cc1)n2C	-9.5%	-1.0%	.	i	.	1.7%
CC(C)C[C@H](N)c1nnc(S(=O)(=O)Cc2cccc(F)c2)o1	17.8µM*	-90.2%	?	.	?	?
COc1cc2c(NC3CCN(C)CC3)nc(N3CCCN(C)CC3)nc2cc1OCCCN1CCOCC1	10µM*	-11.4%	.	.	.	.
SMILES	TGFb inhibitor	HepG2 tox	HT1080NT lethal	ATXN viability	HT1080 IDH1KD tx	ATXN2 expr inh
Cc1cccc(CN2C[C@H](Sc3ccccn3)C[C@H]2C(=O)Nc2ccc3sc(C)nc3c2)c1	.	.	.	i	.	.
Cc1ccc2c(c1)N(C)/C(=C/c1cccc[n+]1C)S2	-2.0%	11.2µM*	20.6µM*	i	10.3µM*	?
CN(C)c1ccc(CNC(=O)c2ccc(NC(=O)c3nsc4ccccc34)cc2)cc1	18.3%	-17.8%	.	i	.	96.2%
COc1ccc(NC(=O)CCN2C(=O)c3ccccc3C2=O)c(OC)c1	-0.3%	10.2%	-1.9%	i	-6.3%	22.4%
Nc1ccc(C(=O)c2cc3c(ccc4ccccc43)[nH]2)cc1	.	.	.	.	.	-12.5%
COc1ccc(CCNC(=O)/C=C/c2ccc3ccccc3n2)cc1OC	?	-19.3%	?	?	23.1µM*	-3.3%
CC1=Nc2cc(C(=O)NCCCN3CCOCC3)ccc2Sc2c(C)ccc(C)c21	?	-29.7%	16.4µM*	i	20.6µM*	2.1%
COc1ccc(/C=C\c2onc(C)c2S(=O)(=O)N2CCC(C(=O)Nc3cccc(OC)c3)CC2)cc1	?	-30.2%	.	.	.	.
CC(=O)C(C(c1ccccc1)c1c[nH]c2ccccc12)[N+](=O)[O-] (stereo not given)	?	-37.2%	?	i	23.1µM*	.
Oc1ccc(N2CCN(c3ncnc4sc(-c5ccccc5)cc34)CC2)cc1	-17.3%	-17.7%	13µM*	i	?	?
O=C(C=Cc1cccs1)c1cccs1	-25.8%	-18.3%	-7.7%	i	-3.5%	5.3%
Cc1ccc(S(=O)(=O)C(CNC(=O)C(=O)NCCc2ccc(Cl)cc2)c2cccs2)cc1 (stereo not given)	-26.4%	-17.0%	.	i	.	5.3%
COc1cccc(Nc2nc3c(S(=O)(=O)c4cc(C)ccc4C)nnn3c3ccsc23)c1	-0.3%	-11.3%	.	.	.	.
C=C1C=C(C(F)F)n2ncc(C(=O)N3CCc4ccccc4C3)c2N1	9.1%	20.0%	.	.	.	.
